This is a sample that favours compounds with a hit; in the whole collection about 2.9% have one here.
GRK2 aptamer HTS = compounds blocking aptamer binding on GRK2 – biochemical, human GRK2, bead flow cytometry, HTS, primary screen; Beta-adrenergic receptor kinase 1 (Homo sapiens), P25098; FAM-aptamer displacement from GRK2; inhibition of aptamer binding, % at 10 µM; 330,000 tested, 0.59% active; AID 488847, 2010;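 active means inhibition of aptamer binding above 40%, roughly 3 SD of noise, on plates passing a quality check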;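 further: median bead fluorescence of bound FAM aptamer so fluorescent compounds give negative values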
B2AR ag = beta2AR agonists driving receptor internalization, primary screen, cell-based, FAP fluorogen, flow cytometry. Beta-2 adrenergic receptor (Homo sapiens), P07550. Am2.2-beta2AR cells. response, % (concentration not given with the values). 340,000 tested, 0.43% active. AID 504454, 2011;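 active means response above a set limit, near 3 SD of response in nonfluorescent compounds, cut at about 42% in these data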
Granule exo inh = LAMP-1 surface exposure blockers, TALL-104 cells – cell-based, flow cytometry, MLPCN library, primary screen; TALL-104 LAMP-1 surface exposure; cells stimulated with thapsigargin and PMA; inhibition, % at 10 µM; 360,000 tested, 0.66% active;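 active means inhibition above about 55%, limit read from the data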
NadD inh = inhibitors of S. aureus NadD, primary screen, biochemical, colorimetric, uHTS; Nicotinate-nucleotide adenylyltransferase NadD (Staphylococcus aureus N315); purified NadD enzyme, colorimetric absorbance read-out; inhibition, % at 20 µM; 360,000 tested, 0.78% active; AID 602399, 2012; in the data active means inhibition above about 26%
PP1 inh = PP1-alpha phosphatase inhibitors, primary screen, counter-screen for PP5 inhibitor project, biochemical, fluorescence, OMFP substrate, single point; purified PP1alpha; inhibition, % at 6.7 µM; 320,000 tested, 0.9% active; AID 2235, 2010;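 active means inhibition above the mean inhibition of all tested compounds plus 3 SD, computed separately for each screening campaign, cut at about 15% in these data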
Target sequence (P62136 whole entry, looked up): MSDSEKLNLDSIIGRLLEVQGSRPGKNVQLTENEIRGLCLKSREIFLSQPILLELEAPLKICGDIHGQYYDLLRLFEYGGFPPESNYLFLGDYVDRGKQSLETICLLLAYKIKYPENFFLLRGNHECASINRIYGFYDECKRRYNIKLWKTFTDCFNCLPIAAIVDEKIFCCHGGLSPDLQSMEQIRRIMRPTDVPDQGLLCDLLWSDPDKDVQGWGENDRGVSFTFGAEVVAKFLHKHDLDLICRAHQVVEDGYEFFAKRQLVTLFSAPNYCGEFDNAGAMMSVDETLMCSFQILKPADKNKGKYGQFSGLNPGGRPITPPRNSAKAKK
PP1 confirm = PP1 phosphatase inhibitors, confirmation, biochemical, fluorescence, OMFP substrate, triplicate. shares compounds with PP1 inh. purified PP1alpha. inhibition, % at 6.7 µM. 1,900 tested, 52% active. AID 2358, 2010;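 active means mean PP1 inhibition above a set limit taken from the earlier primary screen, cut at about 15% in these data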
PP5 counter = PP5 phosphatase inhibition by PP1 hits, confirmation, counter-screen for PP1 inhibitor project, biochemical, fluorescence, triplicate; shares compounds with PP1 inh; purified PP5c, OMFP fluorescence; inhibition, % at 6.7 µM; 1,900 tested, 4% active; AID 2360, 2010;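 active means mean PP5 inhibition over triplicate wells above about 9.5% taken from the earlier PP1 screen, limit read from the data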
An asterisk follows results filed as active; . = no result shown.

SMILES	GRK2 aptamer HTS	B2AR ag	Granule exo inh	NadD inh	PP1 inh	PP1 confirm	PP5 counter
COc1ccc(NC(=O)C2(C)Cc3c(-c4ccc(N(C)C)cc4)ccnc3O2)cn1 (configuration not stated)	.	.	4.2	-0.2	.	.	.
CN1CCN(S(=O)(=O)c2cccc(C(=O)Oc3ccc(Br)cc3F)c2)CC1	0.0	17.6	2.6	-12.4	34.1*	-1.9	-3.6
Cc1ccc(CN2CCCN(C)CC2)c(C)c1	0.0	3.6	0.1	1.4	0.8	.	.
Cc1ccc2nc(-c3cccc(SC4CCCCC4)c3)c(NCc3ccccc3)n2c1	2.0	13.4	-3.9	2.4	.	.	.
COc1ccc(NC(=O)COC(=O)c2ccccc2SCC(=O)N2CCCC2)cc1	0.0	-0.3	-2.6	-7.5	-1.9	.	.
CC(=O)C1=C(O)C(=O)N(c2ccc(O)cc2)C1c1cccc(F)c1 (configuration not stated)	0.0	9.4	-11.7	-0.5	2.1	.	.
Oc1c(CN2CCOCC2)cc(-c2ccccc2)cc1CN1CCOCC1	0.0	-2.6	1.8	-1.9	-2.9	.	.
CC(C)(C)NC(=O)N1CCN(c2nc(-c3ccccc3)ns2)CC1	.	3.1	5.3	-8.0	52.7*	0.4	-1.7
Cc1sc(N(C(=O)CCc2ccccc2)c2ccc(C(=O)O)cc2)nc1-c1ccccc1	0.0	10.7	-0.7	16.3	19.5*	15.2*	0.2
CC1(C)Cc2c(C#N)c(N3CCN(C(=O)c4ccco4)CC3)nc(-c3ccco3)c2CS1	6.0	.	-0.7	2.2	19.3*	2.9	-2.6
c1cc2c3c(cccc3c1)NC1(CCCCC1)N2	0.0	8.5	5.4	35.7*	25.6*	10.0	17.7*
CC(C)(C)c1ccc(S(=O)(=O)N2CCCCC2)cc1	0.0	6.9	0.7	1.8	-2.0	.	.
O=C(Nc1nc(-c2ccccn2)cs1)c1ccc(S(=O)(=O)N2CCCCC2)cc1	2.0	.	.	.	29.4*	26.8*	-1.3
Cn1c(C2=C(O)CN(Cc3ccccc3)C2=N)nc2ccccc21	2.0	-1.7	3.4	1.2	-3.6	.	.
COc1ccc(CN(CC(=O)NCc2ccco2)C(=O)CNS(=O)(=O)c2ccc(C)cc2)cc1	0.0	0.6	23.2	-2.8	-0.9	.	.
CCOc1cc(Br)cc(/C=N/NC(=O)c2cccnc2)c1O	0.0	5.4	-8.3	-2.9	22.4*	18.6*	-4.1
COc1ccc(CCN(C)C(=O)CN2C(=O)NC3(CCCCC3C)C2=O)cc1OC (configuration not stated)	1.0	3.3	-4.1	-1.9	-3.2	.	.
Cn1c(=O)c(C(=O)Nc2ncccc2O)c(O)c2ccccc21	0.0	-4.6	-3.4	9.1	27.6*	29.5*	-4.7
O=C(O)c1cc(-c2cccs2)nn1-c1ccccc1	0.0	0.1	-2.9	-3.0	27.7*	24.1*	-4.8
C/C=C\C=C/C(=O)Nc1cccc(C2=NOC3(C2)C[C@@H](C(N)=O)N(C(=O)/C=C/C=C\C)C3)c1 (some centres not stated)	11.0	-0.4	21.2	30.8*	30.9*	14.2	-1.1
Cc1nn(-c2ccccc2)c2sc(C(=O)NNC(=O)COc3ccccc3)cc12	0.0	-3.8	0.6	6.5	23.2*	22.3*	0.2
CCOC(=O)C1=C(C)N(CCCC(=O)NCc2ccc3c(c2)OCO3)C(=O)NC1c1ccc(Br)cc1 (configuration not stated)	2.0	.	.	.	2.6	.	.
N#Cc1ccsc1NC(=O)COC(=O)C1=NNC(=O)CC1	1.0	8.6	2.1	12.4	18.8*	7.0	-3.9
O=C1CC(/C=C/c2ccncc2)=Nc2ccccc2N1	5.0	-20.1	-2.4	-2.6	-2.9	.	.
C#CCOCCOCCOCCNc1nc(N2CCN(C(=O)CCCCCCCCCCNC(=O)[C@H](CCCCN)n3cc(C)nn3)CC2)nc(N2CCN(C(=O)CCCCCCCCCCNC(=O)[C@@H]([C@H](C)CC)n3cc(CCCCCN)nn3)CC2)n1	0.0	-534.4	-4.9	51.3*	60.5*	28.5*	-0.9
SMILES	GRK2 aptamer HTS	B2AR ag	Granule exo inh	NadD inh	PP1 inh	PP1 confirm	PP5 counter
Cc1c(CCOC(=O)C23CC4(C)CC(C)(CC(C)(C4)C2)C3)sc[n+]1CC(=O)c1ccccc1	0.0	5.7	48.1	16.1	21.4*	-0.7	4.9
CC1=C(C(=O)Nc2ccccc2)C(c2ccc(Cl)cc2)n2c(s/c(=C/c3cccc(OCC(=O)O)c3)c2=O)=N1 (configuration not stated)	2.0	8.9	-3.6	23.4	7.0	.	.
O=C(/C=C/c1ccc(OCCCF)cc1)Nc1ccnc(-c2cccnc2)n1	3.0	1.7	3.7	-2.1	22.0*	22.3*	-4.4
NC(=O)C1CCN(C(=O)CC(c2ccccc2)c2ccccc2)CC1	1.0	-1.8	4.1	0.3	-1.9	.	.
Cc1cccc(Nc2nc(-c3ccccn3)cs2)n1	0.0	-8.7	-0.1	2.5	63.7*	52.7*	2.5
C=C(C)C(=O)Nc1cccc(C2=NOC3(C2)C[C@@H](C(N)=O)N(C(=O)C2(C)CC2)C3)c1 (some centres not stated)	91.0*	-2.2	4.8	-6.7	23.4*	1.9	-3.4
CCCC[n+]1c2ccccc2cc2ccccc21	1.0	15.1	-8.6	13.2	22.3*	19.1*	0.2
CCOC(=O)c1cnc(-n2nc(C)cc2C)nc1NC1CCCC1	0.0	-5.0	40.1	6.9	22.4*	26.5*	0.8
Cc1cccc(NC(=O)CNC(=O)COc2ccc(-c3ccc(C#N)cc3)cc2)c1C	0.0	10.4	-1.0	13.3	20.3*	17.6*	-1.1
Cn1c(N)c(C(=O)COC(=O)COc2ccc(Cl)cc2Cl)c(=O)n(C)c1=O	4.0	-0.6	0.9	-5.5	.	.	.
COc1ccc(CN2C(=O)c3cccnc3C2O)cc1 (configuration not stated)	0.0	1.5	1.3	8.2	34.3*	24.9*	-4.3
Cc1cc2oc(=O)cc(-c3cc4ccccc4o3)c2cc1O	0.0	2.8	0.1	15.5	23.8*	21.4*	-0.7
CC(C)(C)c1cc(C(=O)NN)n(Cc2ccc(F)cc2)n1	0.0	3.3	12.0	0.9	-4.2	.	.
O=c1c2ccccc2c(C=Nc2cccc(S(=O)(=O)NC3=NCCCCC3)c2)c(O)n1Cc1ccccc1	3.0	3.2	-2.5	21.3	19.1*	6.9	-2.2
CCN=C1NN=C(c2cc(C)n(CCc3ccccc3)c2C)CS1	.	10.5	9.9	17.0	.	.	.
Cc1cc(/C=N/n2cnnc2)c(C)n1-c1ccc(OCc2ccc(Cl)cc2Cl)cc1	1.0	18.2	0.5	15.2	26.6*	42.3*	0.4
COc1ccccc1C1C2=C(N=C3SCC(=O)N31)c1ccccc1CC2 (configuration not stated)	0.0	-4.0	-1.6	0.9	-0.1	.	.
